# Experiments:
# [1] = target: Sphingosine kinase 1 (Homo sapiens) (UniProt Q9NYA1); conditions: at 1 µM;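 note: mean SPHK1 inhibition value reported from the GSK PKIS kinase panel screen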
# [2] = target: T1, Sphingosine kinase 2 (Homo sapiens) (UniProt Q9NRA0); conditions: at 0.1 µM
# T1 sequence (whole entry): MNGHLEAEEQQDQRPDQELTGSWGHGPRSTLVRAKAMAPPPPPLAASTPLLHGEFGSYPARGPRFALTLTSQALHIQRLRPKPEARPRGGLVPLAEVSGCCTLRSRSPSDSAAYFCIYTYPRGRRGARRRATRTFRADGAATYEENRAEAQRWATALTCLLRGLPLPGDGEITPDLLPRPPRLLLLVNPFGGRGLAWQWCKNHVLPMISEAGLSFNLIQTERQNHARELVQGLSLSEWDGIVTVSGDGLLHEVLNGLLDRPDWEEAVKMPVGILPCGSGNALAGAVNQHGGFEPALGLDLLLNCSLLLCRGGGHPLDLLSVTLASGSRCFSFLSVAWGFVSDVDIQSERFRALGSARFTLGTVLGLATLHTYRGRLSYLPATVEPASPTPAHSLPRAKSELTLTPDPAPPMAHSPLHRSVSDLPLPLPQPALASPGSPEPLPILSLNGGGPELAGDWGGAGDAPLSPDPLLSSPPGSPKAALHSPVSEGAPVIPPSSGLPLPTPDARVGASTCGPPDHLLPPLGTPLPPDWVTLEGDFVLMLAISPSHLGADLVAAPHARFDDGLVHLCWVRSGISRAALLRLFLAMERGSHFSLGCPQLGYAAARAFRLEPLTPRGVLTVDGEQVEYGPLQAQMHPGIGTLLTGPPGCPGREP
# [3] = target: T1, Sphingosine kinase 2 (Homo sapiens); conditions: at 1 µM
# [4] = target: Casein kinase II subunit alpha (Homo sapiens) (UniProt P68400); conditions: at 0.1 µM
# Sequence of Casein kinase II subunit alpha (Homo sapiens) (P68400 whole entry, looked up): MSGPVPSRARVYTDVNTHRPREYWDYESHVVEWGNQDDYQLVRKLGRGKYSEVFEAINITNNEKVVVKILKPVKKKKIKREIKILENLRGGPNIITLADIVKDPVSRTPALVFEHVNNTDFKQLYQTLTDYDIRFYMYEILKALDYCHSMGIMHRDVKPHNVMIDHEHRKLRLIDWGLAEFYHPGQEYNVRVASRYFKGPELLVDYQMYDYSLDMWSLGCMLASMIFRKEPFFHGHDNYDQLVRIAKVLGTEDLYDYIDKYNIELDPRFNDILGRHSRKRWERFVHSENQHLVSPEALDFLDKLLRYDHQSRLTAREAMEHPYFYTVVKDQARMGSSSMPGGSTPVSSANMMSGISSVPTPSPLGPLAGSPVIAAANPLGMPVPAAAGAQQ
# [5] = target: Casein kinase II subunit alpha (Homo sapiens) (UniProt P68400); conditions: at 1 µM
# [6] = target: T2, Inhibitor of nuclear factor kappa-B kinase subunit alpha (Homo sapiens) (UniProt O15111); conditions: at 0.1 µM
# T2 sequence (whole entry): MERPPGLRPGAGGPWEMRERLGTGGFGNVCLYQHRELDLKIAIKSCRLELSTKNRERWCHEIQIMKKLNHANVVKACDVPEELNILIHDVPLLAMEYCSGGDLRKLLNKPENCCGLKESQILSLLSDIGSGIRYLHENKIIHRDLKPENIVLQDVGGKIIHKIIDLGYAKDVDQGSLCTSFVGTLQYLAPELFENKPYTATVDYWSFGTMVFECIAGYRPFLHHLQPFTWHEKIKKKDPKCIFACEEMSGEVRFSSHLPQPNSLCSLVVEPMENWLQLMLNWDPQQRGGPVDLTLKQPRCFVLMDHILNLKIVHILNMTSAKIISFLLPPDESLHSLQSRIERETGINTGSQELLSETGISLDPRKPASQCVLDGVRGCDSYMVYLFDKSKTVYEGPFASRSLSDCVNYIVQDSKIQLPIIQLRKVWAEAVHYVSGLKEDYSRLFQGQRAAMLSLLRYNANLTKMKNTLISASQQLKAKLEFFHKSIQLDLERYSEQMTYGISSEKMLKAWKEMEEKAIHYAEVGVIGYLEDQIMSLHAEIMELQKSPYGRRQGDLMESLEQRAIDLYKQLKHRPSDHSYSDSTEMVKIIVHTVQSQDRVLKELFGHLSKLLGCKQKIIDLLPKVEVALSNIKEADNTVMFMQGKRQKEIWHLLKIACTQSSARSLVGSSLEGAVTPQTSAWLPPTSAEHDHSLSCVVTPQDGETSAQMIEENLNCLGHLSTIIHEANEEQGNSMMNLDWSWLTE
# [7] = target: T2, Inhibitor of nuclear factor kappa-B kinase subunit alpha (Homo sapiens); conditions: at 1 µM
# [8] = target: T3, Inhibitor of nuclear factor kappa-B kinase subunit beta (Homo sapiens) (UniProt O14920); conditions: at 0.1 µM
# T3 sequence (whole entry): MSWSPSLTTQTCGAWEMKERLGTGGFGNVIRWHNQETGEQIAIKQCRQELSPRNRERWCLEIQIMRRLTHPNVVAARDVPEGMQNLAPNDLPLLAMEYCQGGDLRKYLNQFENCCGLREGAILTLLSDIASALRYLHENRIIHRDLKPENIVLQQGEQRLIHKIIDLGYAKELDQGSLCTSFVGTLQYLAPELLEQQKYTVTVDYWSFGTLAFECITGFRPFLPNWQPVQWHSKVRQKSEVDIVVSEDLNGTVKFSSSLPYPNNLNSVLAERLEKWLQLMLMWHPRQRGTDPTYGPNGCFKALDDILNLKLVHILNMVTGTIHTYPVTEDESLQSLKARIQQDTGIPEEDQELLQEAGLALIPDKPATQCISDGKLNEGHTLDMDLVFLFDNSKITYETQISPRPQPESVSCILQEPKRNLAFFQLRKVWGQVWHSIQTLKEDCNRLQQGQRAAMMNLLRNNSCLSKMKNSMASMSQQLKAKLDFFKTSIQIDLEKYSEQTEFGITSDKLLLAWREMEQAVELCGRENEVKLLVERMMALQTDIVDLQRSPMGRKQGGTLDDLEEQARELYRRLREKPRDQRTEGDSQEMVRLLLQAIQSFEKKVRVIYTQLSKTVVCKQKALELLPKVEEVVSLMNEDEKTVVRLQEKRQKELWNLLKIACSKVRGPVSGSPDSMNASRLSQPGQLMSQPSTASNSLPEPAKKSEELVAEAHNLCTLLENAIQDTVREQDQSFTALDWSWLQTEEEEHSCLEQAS
# [9] = target: T3, Inhibitor of nuclear factor kappa-B kinase subunit beta (Homo sapiens); conditions: at 1 µM
# [10] = target: T4, Inhibitor of nuclear factor kappa-B kinase subunit epsilon (Homo sapiens) (UniProt Q14164); conditions: at 0.1 µM
# T4 sequence (whole entry): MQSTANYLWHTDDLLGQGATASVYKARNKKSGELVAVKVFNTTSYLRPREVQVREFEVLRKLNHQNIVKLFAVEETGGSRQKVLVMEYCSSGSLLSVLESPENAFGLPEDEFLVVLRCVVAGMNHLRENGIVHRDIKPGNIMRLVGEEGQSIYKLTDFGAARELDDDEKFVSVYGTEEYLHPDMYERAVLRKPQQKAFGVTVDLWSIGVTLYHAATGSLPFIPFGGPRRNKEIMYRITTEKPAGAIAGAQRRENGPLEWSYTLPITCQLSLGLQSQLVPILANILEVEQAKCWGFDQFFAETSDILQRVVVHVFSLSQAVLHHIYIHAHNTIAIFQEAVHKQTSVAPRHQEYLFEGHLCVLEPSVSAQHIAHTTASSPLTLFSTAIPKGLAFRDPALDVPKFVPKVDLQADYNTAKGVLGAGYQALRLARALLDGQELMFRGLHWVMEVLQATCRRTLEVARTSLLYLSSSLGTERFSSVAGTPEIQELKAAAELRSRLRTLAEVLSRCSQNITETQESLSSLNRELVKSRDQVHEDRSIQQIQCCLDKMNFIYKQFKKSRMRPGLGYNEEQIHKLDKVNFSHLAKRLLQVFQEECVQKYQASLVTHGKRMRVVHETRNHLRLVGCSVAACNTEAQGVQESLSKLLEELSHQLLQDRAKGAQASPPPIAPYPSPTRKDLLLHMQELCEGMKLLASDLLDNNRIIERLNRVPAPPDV
# [11] = target: T4, Inhibitor of nuclear factor kappa-B kinase subunit epsilon (Homo sapiens); conditions: at 1 µM
# [12] = target: T5, Serine/threonine-protein kinase Nek1 (Homo sapiens) (UniProt Q96PY6); conditions: at 0.1 µM
# T5 sequence (whole entry): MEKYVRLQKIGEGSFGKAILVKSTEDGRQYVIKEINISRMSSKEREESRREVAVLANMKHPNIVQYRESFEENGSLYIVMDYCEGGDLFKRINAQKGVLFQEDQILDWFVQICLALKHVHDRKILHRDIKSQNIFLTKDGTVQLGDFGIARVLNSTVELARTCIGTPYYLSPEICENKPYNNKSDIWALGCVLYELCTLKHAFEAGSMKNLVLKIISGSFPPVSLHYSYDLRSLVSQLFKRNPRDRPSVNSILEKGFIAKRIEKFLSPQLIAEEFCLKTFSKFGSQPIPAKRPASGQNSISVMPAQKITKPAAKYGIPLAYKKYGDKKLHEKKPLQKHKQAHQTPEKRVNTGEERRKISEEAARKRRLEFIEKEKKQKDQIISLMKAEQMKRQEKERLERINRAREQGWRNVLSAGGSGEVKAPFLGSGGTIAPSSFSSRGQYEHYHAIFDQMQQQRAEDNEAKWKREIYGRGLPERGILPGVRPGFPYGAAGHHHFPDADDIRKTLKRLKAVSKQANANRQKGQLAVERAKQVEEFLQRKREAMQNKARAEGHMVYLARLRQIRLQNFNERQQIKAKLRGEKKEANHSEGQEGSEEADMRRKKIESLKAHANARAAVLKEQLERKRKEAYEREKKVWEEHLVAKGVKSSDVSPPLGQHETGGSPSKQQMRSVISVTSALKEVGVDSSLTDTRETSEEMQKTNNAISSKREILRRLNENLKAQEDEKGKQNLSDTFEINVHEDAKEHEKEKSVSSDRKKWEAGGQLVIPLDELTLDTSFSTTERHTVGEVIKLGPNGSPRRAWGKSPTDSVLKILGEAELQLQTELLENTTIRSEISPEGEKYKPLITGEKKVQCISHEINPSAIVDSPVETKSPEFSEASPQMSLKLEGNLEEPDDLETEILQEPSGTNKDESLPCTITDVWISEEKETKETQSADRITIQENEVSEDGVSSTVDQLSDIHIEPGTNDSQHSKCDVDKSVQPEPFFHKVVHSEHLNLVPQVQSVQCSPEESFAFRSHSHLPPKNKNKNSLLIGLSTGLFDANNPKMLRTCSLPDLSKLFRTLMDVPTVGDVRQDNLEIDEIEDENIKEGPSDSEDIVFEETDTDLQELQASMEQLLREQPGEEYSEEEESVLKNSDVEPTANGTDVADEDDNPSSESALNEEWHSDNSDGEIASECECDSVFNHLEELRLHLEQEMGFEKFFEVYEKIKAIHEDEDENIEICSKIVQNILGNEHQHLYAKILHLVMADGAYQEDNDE
# [13] = target: T5, Serine/threonine-protein kinase Nek1 (Homo sapiens); conditions: at 1 µM
# [14] = target: T6, Serine/threonine-protein kinase Nek2 (Homo sapiens) (UniProt P51955); conditions: at 0.1 µM
# T6 sequence (whole entry): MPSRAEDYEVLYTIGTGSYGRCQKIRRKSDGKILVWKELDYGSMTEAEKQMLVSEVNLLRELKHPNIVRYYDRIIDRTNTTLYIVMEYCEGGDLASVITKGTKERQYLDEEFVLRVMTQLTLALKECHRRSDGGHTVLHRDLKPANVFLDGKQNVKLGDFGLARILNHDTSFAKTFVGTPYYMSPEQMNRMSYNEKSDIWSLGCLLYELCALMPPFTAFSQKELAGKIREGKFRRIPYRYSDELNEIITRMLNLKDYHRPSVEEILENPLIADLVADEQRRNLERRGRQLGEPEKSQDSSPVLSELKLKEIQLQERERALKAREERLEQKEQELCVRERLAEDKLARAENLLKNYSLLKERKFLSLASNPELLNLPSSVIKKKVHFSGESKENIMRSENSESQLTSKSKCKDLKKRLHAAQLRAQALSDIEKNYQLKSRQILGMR
# [15] = target: T6, Serine/threonine-protein kinase Nek2 (Homo sapiens); conditions: at 1 µM
# [16] = target: Serine/threonine-protein kinase Nek6 (Homo sapiens) (UniProt Q9HC98); conditions: at 0.1 µM
# Sequence of Serine/threonine-protein kinase Nek6 (Homo sapiens) (Q9HC98 whole entry): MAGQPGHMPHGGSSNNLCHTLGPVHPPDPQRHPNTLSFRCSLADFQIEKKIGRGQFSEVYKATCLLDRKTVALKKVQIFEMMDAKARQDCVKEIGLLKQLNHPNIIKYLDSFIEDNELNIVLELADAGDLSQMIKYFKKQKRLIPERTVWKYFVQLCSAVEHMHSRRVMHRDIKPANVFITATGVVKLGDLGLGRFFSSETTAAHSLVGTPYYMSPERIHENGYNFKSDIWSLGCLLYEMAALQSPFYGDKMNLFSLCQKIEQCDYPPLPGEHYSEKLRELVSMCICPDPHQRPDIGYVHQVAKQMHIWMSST
# [17] = target: Serine/threonine-protein kinase Nek6 (Homo sapiens) (UniProt Q9HC98); conditions: at 1 µM
# [18] = target: Serine/threonine-protein kinase Nek7 (Homo sapiens) (UniProt Q8TDX7); conditions: at 0.1 µM
# Sequence of Serine/threonine-protein kinase Nek7 (Homo sapiens) (Q8TDX7 whole entry, looked up): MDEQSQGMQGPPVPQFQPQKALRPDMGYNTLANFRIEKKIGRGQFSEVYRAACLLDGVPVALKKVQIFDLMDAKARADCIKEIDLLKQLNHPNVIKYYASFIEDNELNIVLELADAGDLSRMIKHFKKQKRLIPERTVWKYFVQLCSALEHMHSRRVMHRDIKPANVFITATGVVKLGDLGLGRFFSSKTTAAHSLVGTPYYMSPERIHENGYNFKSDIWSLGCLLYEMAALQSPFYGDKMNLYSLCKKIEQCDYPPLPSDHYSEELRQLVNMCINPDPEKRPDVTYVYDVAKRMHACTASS
# [19] = target: Serine/threonine-protein kinase Nek7 (Homo sapiens) (UniProt Q8TDX7); conditions: at 1 µM
# [20] = target: T7, Serine/threonine-protein kinase Nek9 (Homo sapiens) (UniProt Q8TD19); conditions: at 0.1 µM;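 note: reported value is the mean percent inhibition of NEK9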
# T7 sequence (whole entry): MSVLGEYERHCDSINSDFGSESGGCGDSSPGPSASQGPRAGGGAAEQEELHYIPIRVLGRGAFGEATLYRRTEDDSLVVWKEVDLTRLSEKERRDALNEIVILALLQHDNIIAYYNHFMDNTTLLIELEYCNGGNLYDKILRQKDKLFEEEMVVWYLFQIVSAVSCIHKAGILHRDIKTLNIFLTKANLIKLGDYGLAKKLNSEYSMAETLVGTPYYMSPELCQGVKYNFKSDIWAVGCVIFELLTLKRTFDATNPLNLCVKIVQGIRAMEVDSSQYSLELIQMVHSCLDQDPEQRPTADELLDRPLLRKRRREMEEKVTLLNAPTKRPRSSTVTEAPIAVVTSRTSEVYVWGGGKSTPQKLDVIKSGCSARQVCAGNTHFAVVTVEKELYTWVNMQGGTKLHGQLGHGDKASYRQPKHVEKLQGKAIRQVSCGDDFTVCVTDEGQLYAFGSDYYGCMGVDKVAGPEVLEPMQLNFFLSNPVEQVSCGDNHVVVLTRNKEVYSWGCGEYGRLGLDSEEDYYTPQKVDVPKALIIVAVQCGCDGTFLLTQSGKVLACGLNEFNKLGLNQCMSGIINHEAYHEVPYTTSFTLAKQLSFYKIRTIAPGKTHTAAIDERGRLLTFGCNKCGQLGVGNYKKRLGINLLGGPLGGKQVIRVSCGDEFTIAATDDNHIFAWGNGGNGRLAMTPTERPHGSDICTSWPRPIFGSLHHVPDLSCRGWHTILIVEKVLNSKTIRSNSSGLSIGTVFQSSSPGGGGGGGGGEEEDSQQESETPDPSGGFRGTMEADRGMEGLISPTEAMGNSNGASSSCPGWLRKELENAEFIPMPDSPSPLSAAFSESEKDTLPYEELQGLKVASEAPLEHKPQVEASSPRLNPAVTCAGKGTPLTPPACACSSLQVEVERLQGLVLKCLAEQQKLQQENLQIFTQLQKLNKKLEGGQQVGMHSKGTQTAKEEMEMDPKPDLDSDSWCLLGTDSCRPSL
# Sequence of Sphingosine kinase 1 (Homo sapiens) (Q9NYA1 whole entry): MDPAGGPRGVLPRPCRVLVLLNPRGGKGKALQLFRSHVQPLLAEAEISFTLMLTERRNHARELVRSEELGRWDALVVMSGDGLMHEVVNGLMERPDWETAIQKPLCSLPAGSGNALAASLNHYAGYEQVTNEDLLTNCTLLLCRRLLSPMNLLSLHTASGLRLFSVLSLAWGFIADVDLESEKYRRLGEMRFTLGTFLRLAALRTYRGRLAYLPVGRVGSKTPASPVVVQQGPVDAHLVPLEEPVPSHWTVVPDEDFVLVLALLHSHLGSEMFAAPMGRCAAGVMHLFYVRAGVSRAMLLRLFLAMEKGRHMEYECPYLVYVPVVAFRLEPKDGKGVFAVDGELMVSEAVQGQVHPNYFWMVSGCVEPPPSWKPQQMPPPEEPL
SMILES,inhibition [1] [%],inhibition [2] [%],inhibition [3] [%],inhibition [4] [%],inhibition [5] [%],inhibition [6] [%],inhibition [7] [%],inhibition [8] [%],inhibition [9] [%],inhibition [10] [%],inhibition [11] [%],inhibition [12] [%],inhibition [13] [%],inhibition [14] [%],inhibition [15] [%],inhibition [16] [%],inhibition [17] [%],inhibition [18] [%],inhibition [19] [%],inhibition [20] [%]
C[C@@H](Oc1cc(-n2cnc3ccc(OC4CCN(C)CC4)cc32)sc1C(N)=O)c1ccccc1Cl,-0.63,-0.31,-1.96,8.71,7.82,6.24,7.13,7.4,4.96,5.46,6.16,9.13,38.1,10.1,39.5,-0.34,2.21,3.24,8.62,62
O=C1Nc2ccc(I)cc2C1=Cc1cc(Br)c(O)c(Br)c1,0.73,-0.66,3.26,4.28,17.9,1.76,3.02,1.64,3.61,10.2,3.78,2.45,3.61,4.91,3.15,1.35,3.89,4.66,10.6,9.81

# Reference: ChEMBL document CHEMBL1961873, “Compounds: GSK PKIS; Assays: Nanosyn kinase panel” (2012)
